These results are taken from PubChem BioAssay (EPA / NIEHS).

Active and inactive are the calls of the source. The calls were made as follows: active = hit-call score of the fitted dose curve at least 0.9, where 1 is the maximum; inactive = score below 0.9.

A short description of assay [1]: ATG_CRE_CIS: Attagene CIS-FACTORIAL HepG2 Assay for human cAMP Responsive Element (CRE) binding protein 3 (AID 2282926). To be noted: HepG2 CRE cis-reporter, Attagene multiplexed mRNA; actives raise or lower the signal. The method in brief:
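Liver-derived HepG2, transfected with a CRE-containing reporter panel, exposed 24 h; transcript levels sized and quantified by capillary electrophoresis of labelled amplicons; signal changes either way referenced to vehicle.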

The target of assay [2] is CCAAT/enhancer-binding protein beta (Homo sapiens) (UniProt P17676). Kind of assay: ATG_C_EBP_CIS: Attagene CIS-FACTORIAL HepG2 Assay for human CCAAT/Enhancer Binding Protein (C/EBP) beta (AID 2282927). To be noted: HepG2 Attagene cis-factorial transcription factor reporter; actives raise or lower the signal. The method in brief: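 Following a 24 h incubation with test chemical, transfected HepG2 cells yielded RNA whose reporter transcripts were quantified by RT-PCR and fluorescent capillary electrophoresis, with DMSO serving as baseline for bidirectional fitting.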
Sequence of CCAAT/enhancer-binding protein beta (Homo sapiens) (P17676 whole entry, looked up): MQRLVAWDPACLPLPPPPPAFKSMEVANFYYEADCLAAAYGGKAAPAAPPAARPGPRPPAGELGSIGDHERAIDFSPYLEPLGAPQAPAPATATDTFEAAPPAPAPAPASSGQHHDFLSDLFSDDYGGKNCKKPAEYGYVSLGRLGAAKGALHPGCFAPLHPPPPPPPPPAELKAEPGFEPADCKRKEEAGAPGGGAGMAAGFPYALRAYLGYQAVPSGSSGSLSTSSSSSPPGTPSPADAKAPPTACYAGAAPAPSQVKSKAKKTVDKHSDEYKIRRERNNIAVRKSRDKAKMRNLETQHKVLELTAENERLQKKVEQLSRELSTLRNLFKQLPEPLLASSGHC

Assay [3] concerns the target Aryl hydrocarbon receptor (Homo sapiens) (UniProt P35869). Kind of assay: ATG_Ahr_CIS: Attagene CIS-FACTORIAL HepG2 Assay for human Aryl Hydrocarbon Receptor (Ahr) (AID 2282930). Conditions: HepG2 AhR cis-factorial reporter transcription; actives raise or lower the signal. The method in brief:
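Values derive from bidirectional fitting against DMSO negative control. Underlying signal: cis-element reporter mRNA in transiently transfected HepG2, harvested 24 h post-dose and measured by RT-PCR plus capillary electrophoresis.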

A short description of assay [4]: ATG_AP_1_CIS: Attagene CIS-FACTORIAL HepG2 Assay for human Activator Protein 1 (AP-1) (AID 2282931). To be noted: HepG2 Attagene cis-factorial AP-1 reporter mRNA; actives raise or lower the signal. The method in brief:
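After 24 h incubation with test chemical, RNA from transfected HepG2 cells was reverse-transcribed, amplified, fluorescently labelled and digested before capillary electrophoresis. Reporters were driven by cis-regulatory promoters; activity fitted bidirectionally versus DMSO.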

The nature of assay [5]: ATG_M_19_CIS: Attagene CIS-FACTORIAL HepG2 Assay for M19 Transcription Factor (Internal Marker) (AID 2282939). Conditions: HepG2 Attagene CIS-FACTORIAL M19 internal marker reporter; actives raise or lower the signal. The method in brief: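 HepG2 cells transiently transfected with cis-regulated multiplexed reporter units, dosed 24 h. Reporter mRNA quantified by RT-PCR and capillary electrophoresis; internal background marker fitted bidirectionally versus DMSO.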

Assay [6] can be described thus: ATG_GLI_CIS: Attagene CIS-FACTORIAL HepG2 Assay for human Zinc Finger Protein GLI1 (AID 2282945). Conditions: HepG2, Attagene cis-factorial reporter mRNA, GLI element; actives raise or lower the signal. In outline:
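HepG2 cells transiently transfected with cis-promoter multiplexed reporter units report endogenous transcription factor activity. After 24 h chemical exposure, reporter mRNA was quantified by RT-PCR, 6-FAM labelling, HpaI digestion and capillary electrophoresis, with bidirectional fitting against DMSO.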

Assay [7] can be described thus: ATG_M_06_CIS: Attagene CIS-FACTORIAL HepG2 Assay for M06 Transcription Factor (Internal Marker) (AID 2282950). Conditions: HepG2 Attagene CIS-FACTORIAL M06 internal marker reporter; actives raise or lower the signal. In outline: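 Internal background marker within multiplexed cis-reporter HepG2 system. Cells transiently transfected, dosed 24 h; reporter mRNA measured by RT-PCR, HpaI digestion and capillary electrophoresis. Bidirectional fit relative to DMSO.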

Assay [8] has as its target Hypoxia-inducible factor 1-alpha (Homo sapiens) (UniProt Q16665). Nature of the assay: ATG_HIF1a_CIS: Attagene CIS-FACTORIAL HepG2 Assay for human Hypoxia Inducible Factor 1 (HIF1A) (AID 2282951). To be noted: HepG2 Attagene cis-factorial HIF1a reporter transcription; actives raise or lower the signal. In outline: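 Endogenous-TF cis reporter readout, human HepG2 cells, 24 h incubation; mRNA detected via RT-PCR and capillary electrophoresis fluorescence; DMSO-normalised bidirectional fitting.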

Assay [9] has as its target Hepatocyte nuclear factor 6 (Homo sapiens) (UniProt Q9UBC0). Kind of assay: ATG_HNF6_CIS: Attagene CIS-FACTORIAL HepG2 Assay for human Hepatocyte Nuclear Factor 6 (HNF6) (AID 2282952). Conditions: HepG2 Attagene cis-factorial HNF6 reporter transcription; actives raise or lower the signal. The method in brief: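 Twenty-four-hour chemical treatment of reporter-transfected HepG2 cells precedes RNA isolation, DNase-treated reverse transcription and PCR of reporter sequences. Labelled fragments are sized by capillary electrophoresis and fitted bidirectionally versus DMSO.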

For assay [10], the target named is Heat shock factor protein 1 (Homo sapiens) (UniProt Q00613). Nature of the assay: ATG_HSE_CIS: Attagene CIS-FACTORIAL HepG2 Assay for human Heat Shock Transcription Factor 1 (HSE) (AID 2282953). Conditions: HepG2 HSE cis-reporter, Attagene RNA transcription; actives raise or lower the signal. In outline: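 HepG2 cells transfected with cis-promoter reporter units sensing endogenous transcription factor activity; reporter mRNA quantified 24 h post-dose by RT-PCR and capillary electrophoresis of 6-FAM-labelled products. Bidirectional fitting against DMSO.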
Sequence of Heat shock factor protein 1 (Homo sapiens) (Q00613 whole entry, looked up): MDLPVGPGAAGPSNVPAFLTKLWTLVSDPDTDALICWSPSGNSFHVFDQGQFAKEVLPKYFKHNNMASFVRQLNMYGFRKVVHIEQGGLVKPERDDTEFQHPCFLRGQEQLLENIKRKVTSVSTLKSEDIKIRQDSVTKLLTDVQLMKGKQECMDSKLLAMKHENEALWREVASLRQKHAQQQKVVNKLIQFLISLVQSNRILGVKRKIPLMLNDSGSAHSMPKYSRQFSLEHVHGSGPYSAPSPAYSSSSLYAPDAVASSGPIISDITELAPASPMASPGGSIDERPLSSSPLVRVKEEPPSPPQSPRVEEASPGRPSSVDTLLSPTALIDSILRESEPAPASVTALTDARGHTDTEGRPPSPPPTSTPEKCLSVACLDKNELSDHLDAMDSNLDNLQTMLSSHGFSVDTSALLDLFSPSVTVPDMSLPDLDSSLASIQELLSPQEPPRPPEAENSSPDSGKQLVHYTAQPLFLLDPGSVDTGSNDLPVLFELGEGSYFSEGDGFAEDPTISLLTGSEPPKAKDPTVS

Assay [11] in a line: ATG_TA_CIS: Attagene CIS-FACTORIAL HepG2 Assay for human TA Basal Promoter (AID 2282964). Conditions: HepG2 Attagene CIS-factorial TA basal promoter reporter; actives raise or lower the signal. In outline:
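HepG2 cells transiently transfected with multiple reporter units under cis promoter elements, reporting endogenous transcription factor activity; this endpoint tracks the TA basal promoter as background control. Reporter mRNA after 24 h dosing measured by RT-PCR/capillary electrophoresis; bidirectional fits versus DMSO.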

Assay [12] can be described thus: ATG_VDRE_CIS: Attagene CIS-FACTORIAL HepG2 Assay for human Vitamin D Receptor Element (VDRE) (AID 2282968). Conditions: HepG2 VDRE cis-reporter transcription, actives raise or lower the signal. The method in brief:
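Steps: transfect HepG2 with multiple reporter transcription units; dose chemicals 24 h; isolate RNA; RT-PCR; label with 6-FAM primer extension; HpaI digest; capillary electrophoresis. Curves fitted both directions against DMSO.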

Assay [13] concerns the target X-box-binding protein 1 (Homo sapiens) (UniProt P17861). Kind of assay: ATG_Xbp1_CIS: Attagene CIS-FACTORIAL HepG2 Assay for human X-box Binding Protein 1 (XBP1) (AID 2282972). Conditions: HepG2 XBP1 cis-element reporter, Attagene multiplex; actives raise or lower the signal. The method in brief: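 Changes in reporter transcript abundance, read by RT-PCR and capillary electrophoresis, reflect endogenous transcription factor activity. Transfected HepG2 cells received compound for 24 hours; DMSO defined baseline for bidirectional analysis.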

In assay [14] the target is Nuclear respiratory factor 1 (Homo sapiens) (UniProt Q16656). Kind of assay: ATG_NRF1_CIS: Attagene CIS-FACTORIAL HepG2 Assay for human Nuclear Respiratory Factor 1 (NRF1) Orphan Gene (AID 2282987). Conditions: HepG2 NRF1 cis-element reporter, Attagene multiplex; actives raise or lower the signal. In outline: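 Endogenous factor activity was captured via cis-element-driven reporter transcripts in HepG2 cells. Following 24 h chemical treatment, transcripts were quantified by RT-PCR and capillary electrophoresis.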
Sequence of Nuclear respiratory factor 1 (Homo sapiens) (Q16656 whole entry, looked up): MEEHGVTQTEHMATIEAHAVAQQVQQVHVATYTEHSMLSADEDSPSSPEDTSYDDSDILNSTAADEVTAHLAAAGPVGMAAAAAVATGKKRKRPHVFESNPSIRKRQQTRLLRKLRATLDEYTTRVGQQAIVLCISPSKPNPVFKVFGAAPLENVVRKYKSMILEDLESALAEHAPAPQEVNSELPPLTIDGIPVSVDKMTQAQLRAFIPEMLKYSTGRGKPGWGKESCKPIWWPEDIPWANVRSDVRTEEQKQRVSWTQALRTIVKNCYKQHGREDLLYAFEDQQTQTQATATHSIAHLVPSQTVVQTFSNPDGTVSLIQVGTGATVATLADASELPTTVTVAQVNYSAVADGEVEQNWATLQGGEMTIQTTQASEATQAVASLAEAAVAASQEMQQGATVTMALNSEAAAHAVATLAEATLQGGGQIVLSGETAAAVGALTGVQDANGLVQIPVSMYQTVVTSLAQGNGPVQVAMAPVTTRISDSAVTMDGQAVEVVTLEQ

Assay [15] concerns the target Myc proto-oncogene protein (Homo sapiens) (UniProt P01106). Kind of assay: ATG_Myc_CIS: Attagene CIS-FACTORIAL HepG2 Assay for human Myelocytomatosis (Myc) Proto-Oncogene Transcription Factor (AID 2282990). Conditions: HepG2, Attagene cis-reporter transcription factor activity; actives raise or lower the signal. The method in brief:
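Multiplexed cis-reporter transcription in HepG2 cells after 24 h chemical treatment. Reporter mRNA measured by RT-PCR and capillary electrophoresis fluorescence; activity fitted bidirectionally against DMSO control.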

Assay [16] can be described thus: ATG_NRF2_ARE_CIS: Attagene CIS-FACTORIAL HepG2 Assay for human Nuclear Factor Erythroid 2 Related Factor 2 (NFR2) response to Antioxidant Response Elements (ARE) (AID 2282992). To be noted: HepG2 Attagene ARE/NRF2 reporter, transcription factor activity; actives raise or lower the signal. In outline: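 Using transiently transfected HepG2 cells exposed for 24 h, reporter mRNA levels were determined by RT-PCR with fluorescent primer extension and capillary electrophoresis, analysed for gain or loss of signal against DMSO.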

Assay [17] can be described thus: ATG_Oct_MLP_CIS: Attagene CIS-FACTORIAL HepG2 Assay for human Octamer-Binding Transcription Factor (Oct) (AID 2282993). To be noted: HepG2 Attagene cis-factorial Oct reporter, mRNA; actives raise or lower the signal. In outline:
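HepG2 cells transiently transfected with cis-element-driven reporter transcription units (endogenous TF activity); 24 h compound exposure. Reporter mRNA quantified by RT-PCR, 6-FAM labelling, HpaI digestion and capillary electrophoresis; bidirectional fit versus DMSO baseline.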

Assay [18] is described as follows: ATG_BRE_CIS: Attagene CIS-FACTORIAL HepG2 Assay for human Bone Morphogenetic Protein (BMP) Response Element (BRE) (AID 2282933). Conditions: HepG2 BMP response element reporter, Attagene transcription factor profiling; actives raise or lower the signal. In outline: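 HepG2 cells transiently transfected with CIS reporter units (endogenous TF activity, BMP response element), dosed 24 h. Reporter mRNA quantified by RT-PCR, fluorescent labelling and capillary electrophoresis; bidirectional fit vs DMSO baseline.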

Assay [19] is described as follows: ATG_E_Box_CIS: Attagene CIS-FACTORIAL HepG2 Assay for human Enhancer Box (E-box) (AID 2282936). Conditions: HepG2 E-box cis-reporter transcription, actives raise or lower the signal. In outline: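 Endogenous transcription factor activity was sensed in human HepG2 liver cells through transfected cis-promoter reporter units. After 24 h of dosing, total RNA was reverse-transcribed and reporter cDNA resolved by capillary electrophoresis.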

For assay [20], the target named is Cellular tumor antigen p53 (Homo sapiens) (UniProt P04637). Nature of the assay: ATG_p53_CIS: Attagene CIS-FACTORIAL HepG2 Assay for human p53 Transcription Factor (AID 2282994). Conditions: HepG2 p53 cis-element reporter, Attagene mRNA; actives raise or lower the signal. In outline:
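In HepG2 cells, reporter transcription units under cis-regulatory promoters were transiently introduced. Following 24 h treatment, RNA was processed to labelled, digested cDNA fragments read by capillary electrophoresis; fitting was bidirectional versus DMSO.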

Sequence of Hypoxia-inducible factor 1-alpha (Homo sapiens) (Q16665 whole entry, looked up): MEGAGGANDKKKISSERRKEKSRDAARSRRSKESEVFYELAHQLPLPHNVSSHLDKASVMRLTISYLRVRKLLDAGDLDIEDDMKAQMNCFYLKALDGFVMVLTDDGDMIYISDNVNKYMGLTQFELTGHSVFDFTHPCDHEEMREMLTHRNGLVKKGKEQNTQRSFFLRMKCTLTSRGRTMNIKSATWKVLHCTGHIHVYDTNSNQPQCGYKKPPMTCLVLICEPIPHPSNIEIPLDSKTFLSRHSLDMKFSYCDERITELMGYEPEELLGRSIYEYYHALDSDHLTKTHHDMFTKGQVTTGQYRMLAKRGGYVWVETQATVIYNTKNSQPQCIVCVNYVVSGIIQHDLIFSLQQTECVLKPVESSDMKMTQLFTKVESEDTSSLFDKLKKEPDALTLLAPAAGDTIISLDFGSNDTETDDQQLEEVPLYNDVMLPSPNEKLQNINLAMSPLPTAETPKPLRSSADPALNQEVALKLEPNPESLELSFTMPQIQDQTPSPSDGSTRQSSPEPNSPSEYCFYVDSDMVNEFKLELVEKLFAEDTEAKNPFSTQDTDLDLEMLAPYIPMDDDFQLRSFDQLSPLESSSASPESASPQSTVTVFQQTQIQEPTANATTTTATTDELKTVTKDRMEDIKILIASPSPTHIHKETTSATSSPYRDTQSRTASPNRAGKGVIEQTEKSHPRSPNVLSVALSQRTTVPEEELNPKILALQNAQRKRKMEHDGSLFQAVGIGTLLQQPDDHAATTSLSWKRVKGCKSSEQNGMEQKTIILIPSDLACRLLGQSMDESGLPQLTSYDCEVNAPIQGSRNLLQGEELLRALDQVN
Sequence of Myc proto-oncogene protein (Homo sapiens) (P01106 whole entry, looked up): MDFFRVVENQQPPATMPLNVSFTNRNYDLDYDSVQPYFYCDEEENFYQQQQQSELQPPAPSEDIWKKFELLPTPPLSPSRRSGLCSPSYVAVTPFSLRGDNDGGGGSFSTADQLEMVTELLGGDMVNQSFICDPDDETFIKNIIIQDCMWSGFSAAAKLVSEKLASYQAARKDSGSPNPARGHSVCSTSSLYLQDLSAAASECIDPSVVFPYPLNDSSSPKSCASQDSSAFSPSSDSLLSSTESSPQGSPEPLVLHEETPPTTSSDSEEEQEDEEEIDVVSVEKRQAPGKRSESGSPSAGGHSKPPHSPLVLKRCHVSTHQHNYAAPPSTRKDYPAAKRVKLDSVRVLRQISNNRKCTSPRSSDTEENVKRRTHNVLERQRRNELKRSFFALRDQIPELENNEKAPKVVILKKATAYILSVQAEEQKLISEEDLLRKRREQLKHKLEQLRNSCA
Sequence of Hepatocyte nuclear factor 6 (Homo sapiens) (Q9UBC0 whole entry, looked up, the tested form may be a part): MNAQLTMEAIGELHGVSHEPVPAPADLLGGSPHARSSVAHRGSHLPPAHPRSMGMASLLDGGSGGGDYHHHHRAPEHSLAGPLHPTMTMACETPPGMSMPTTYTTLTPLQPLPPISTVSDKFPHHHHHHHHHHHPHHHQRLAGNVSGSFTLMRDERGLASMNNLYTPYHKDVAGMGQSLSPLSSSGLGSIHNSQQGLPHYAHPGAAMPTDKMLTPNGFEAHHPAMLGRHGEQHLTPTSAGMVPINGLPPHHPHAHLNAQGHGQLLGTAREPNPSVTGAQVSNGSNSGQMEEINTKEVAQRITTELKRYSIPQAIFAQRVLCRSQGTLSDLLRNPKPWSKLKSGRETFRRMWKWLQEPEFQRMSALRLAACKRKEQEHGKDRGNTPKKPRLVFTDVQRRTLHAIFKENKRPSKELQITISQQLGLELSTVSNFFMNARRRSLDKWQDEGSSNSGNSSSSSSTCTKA
Sequence of X-box-binding protein 1 (Homo sapiens) (P17861 whole entry, looked up): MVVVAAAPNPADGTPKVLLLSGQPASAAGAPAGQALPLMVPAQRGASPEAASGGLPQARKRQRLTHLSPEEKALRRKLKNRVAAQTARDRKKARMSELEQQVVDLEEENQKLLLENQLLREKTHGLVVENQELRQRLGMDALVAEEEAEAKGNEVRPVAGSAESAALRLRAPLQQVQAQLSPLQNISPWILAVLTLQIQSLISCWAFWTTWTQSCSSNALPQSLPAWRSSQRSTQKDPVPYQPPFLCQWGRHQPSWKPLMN
Sequence of Aryl hydrocarbon receptor (Homo sapiens) (P35869 whole entry, looked up): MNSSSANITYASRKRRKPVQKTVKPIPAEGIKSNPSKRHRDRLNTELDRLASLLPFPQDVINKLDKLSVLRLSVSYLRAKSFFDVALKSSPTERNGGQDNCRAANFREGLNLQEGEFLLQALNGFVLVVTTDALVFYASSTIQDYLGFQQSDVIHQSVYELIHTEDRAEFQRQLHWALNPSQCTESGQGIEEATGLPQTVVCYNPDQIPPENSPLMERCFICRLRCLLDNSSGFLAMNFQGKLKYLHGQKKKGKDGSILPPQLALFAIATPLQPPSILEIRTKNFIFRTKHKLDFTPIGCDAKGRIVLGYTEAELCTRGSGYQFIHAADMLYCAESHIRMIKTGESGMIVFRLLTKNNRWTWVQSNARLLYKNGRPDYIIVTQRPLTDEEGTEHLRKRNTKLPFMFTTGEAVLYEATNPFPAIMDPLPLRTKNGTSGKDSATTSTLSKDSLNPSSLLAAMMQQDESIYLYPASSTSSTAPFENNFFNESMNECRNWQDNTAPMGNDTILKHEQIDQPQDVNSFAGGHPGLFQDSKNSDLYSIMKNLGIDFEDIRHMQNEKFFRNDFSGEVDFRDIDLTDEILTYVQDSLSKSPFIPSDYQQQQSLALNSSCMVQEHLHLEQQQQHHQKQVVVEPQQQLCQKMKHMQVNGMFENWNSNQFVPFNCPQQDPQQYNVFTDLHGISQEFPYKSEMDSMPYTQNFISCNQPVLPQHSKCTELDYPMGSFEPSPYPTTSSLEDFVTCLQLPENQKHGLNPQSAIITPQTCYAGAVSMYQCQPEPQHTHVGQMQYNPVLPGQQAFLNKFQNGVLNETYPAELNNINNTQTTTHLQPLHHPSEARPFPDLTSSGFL
Sequence of Cellular tumor antigen p53 (Homo sapiens) (P04637 whole entry, looked up, the tested form may be a part): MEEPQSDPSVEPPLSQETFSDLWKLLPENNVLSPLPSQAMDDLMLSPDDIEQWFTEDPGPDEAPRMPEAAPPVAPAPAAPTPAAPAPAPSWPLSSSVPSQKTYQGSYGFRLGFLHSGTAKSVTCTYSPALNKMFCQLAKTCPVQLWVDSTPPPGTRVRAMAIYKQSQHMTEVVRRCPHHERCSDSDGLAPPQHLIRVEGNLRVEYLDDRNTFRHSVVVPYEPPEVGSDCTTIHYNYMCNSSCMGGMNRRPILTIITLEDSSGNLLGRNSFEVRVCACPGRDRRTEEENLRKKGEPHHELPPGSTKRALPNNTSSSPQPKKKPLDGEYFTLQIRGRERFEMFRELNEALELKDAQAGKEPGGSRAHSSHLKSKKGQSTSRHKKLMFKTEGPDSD

On to `CC(=O)/C=C/c1ccccc1`, for which the call in assay [1], in assay [2], in assay [3], in assay [5], in assay [6] and in assay [7] was inactive. The molecule was classed as inactive in assay [8], in [11], in assay [13], in assay [14], in assay [15] and in [17]. In addition, the concentration at half-maximal activity (AC50) was 86.4 µM (active) in assay [4]; 70.9 µM (active) in assay [9]; 156 µM (active) in [10]; 31.6 µM (active) in assay [12]; 33 µM (active) in [16].
Regarding `Cc1cc(C)c(C2=C(OC(=O)CC(C)(C)C)C3(CCCC3)OC2=O)c(C)c1`, the AC50 was 127 µM (active) in assay [1]; 170 µM (active) in assay [10]; 104 µM (active) in assay [13]; 189 µM (active) in assay [15]; 160 µM (active) in assay [16]; 128 µM (active) in assay [17]. Also, the result in assay [2], in assay [3], in assay [18], in assay [19], in assay [5] and in assay [7] was inactive. Moreover, the outcome in assay [8], in [9] and in [11] was inactive.
On to `c1ccc2c(c1)CCCC2`, for which the molecule was called inactive in assay [1], in assay [2], in assay [3], in assay [18], in assay [19] and in assay [5]. The molecule was classed as inactive in assay [6], in assay [7], in [8], in assay [9], in [10] and in assay [11]. Besides, the call in assay [12], in [13], in assay [15], in assay [16], in [17] and in assay [20] was inactive.
As to `O=CNC(N1CCN(C(NC=O)C(Cl)(Cl)Cl)CC1)C(Cl)(Cl)Cl` (stereo not drawn), the molecule was classed as inactive in assay [1], in [2], in assay [3], in [18], in assay [19] and in assay [5]. Moreover, the outcome in assay [6], in [7], in assay [8], in assay [9], in [11] and in [13] was inactive. In addition, the molecule was classed as inactive in assay [14], in [15], in assay [16] and in assay [17]. Besides, the results for the AC50 in assay [12] and in assay [20] were 15.3 µM (active) and 148 µM (active), respectively.
